# Data published in publication PMC7862700, “An all-to-all approach to the identification of sequence-specific readers for epigenetic DNA modifications on cytosine”.
# Tests used:
# Assay in all cases: DAPPL (digital affinity profiling via proximity ligation, sequencing); 10 mM Tris-HCl pH 7.5, 50 mM NaCl, 1 mM DTT, 4% glycerol, room temperature, 30 min; GST-TFs on glutathione beads, 16-mer random dsDNA library, 0.1% formaldehyde crosslink after washing; high values mean tight binding
# FLI1 = target: T1, FLI1 (Homo sapiens, UniProt Q01543 1-452); conditions: protein: recombinant; tags: N-terminal GST; dsDNA, one strand shown
# T1 sequence: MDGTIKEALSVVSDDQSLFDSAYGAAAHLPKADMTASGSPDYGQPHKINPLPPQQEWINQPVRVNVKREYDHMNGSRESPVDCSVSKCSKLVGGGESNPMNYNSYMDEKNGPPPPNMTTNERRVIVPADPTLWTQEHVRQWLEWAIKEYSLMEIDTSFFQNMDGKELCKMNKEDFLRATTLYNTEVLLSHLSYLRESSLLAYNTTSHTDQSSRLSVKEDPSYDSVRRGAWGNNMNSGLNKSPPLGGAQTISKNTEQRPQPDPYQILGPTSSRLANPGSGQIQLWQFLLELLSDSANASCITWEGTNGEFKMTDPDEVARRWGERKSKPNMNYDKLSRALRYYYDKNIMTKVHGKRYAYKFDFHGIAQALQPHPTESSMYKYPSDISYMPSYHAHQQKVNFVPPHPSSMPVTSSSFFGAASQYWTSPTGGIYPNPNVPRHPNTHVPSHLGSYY
# Method in brief: (§1)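 Beads coated with glutathione captured GST-fused human transcription factors that had been expressed in yeast, and the factors were then given DNA barcodes and pooled with a tag-only sample. The pools were incubated with 200 nmole of a random double-stranded 16-mer DNA library in Tris/NaCl/DTT/glycerol buffer for 30 min at room temperature, washed, crosslinked with 0.1% formaldehyde and proximity-ligated with BsaI/T4 ligase at 37 °C for 1 h. PCR amplification and Illumina NextSeq500 sequencing came last. Binding signal is each hexamer's read frequency for a factor divided by its frequency for the tag-only sample.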
# ELK1 = target: T2, ELK1 (Homo sapiens, UniProt P19419 1-428); conditions: protein: recombinant; tags: N-terminal GST; dsDNA, one strand shown
# T2 sequence: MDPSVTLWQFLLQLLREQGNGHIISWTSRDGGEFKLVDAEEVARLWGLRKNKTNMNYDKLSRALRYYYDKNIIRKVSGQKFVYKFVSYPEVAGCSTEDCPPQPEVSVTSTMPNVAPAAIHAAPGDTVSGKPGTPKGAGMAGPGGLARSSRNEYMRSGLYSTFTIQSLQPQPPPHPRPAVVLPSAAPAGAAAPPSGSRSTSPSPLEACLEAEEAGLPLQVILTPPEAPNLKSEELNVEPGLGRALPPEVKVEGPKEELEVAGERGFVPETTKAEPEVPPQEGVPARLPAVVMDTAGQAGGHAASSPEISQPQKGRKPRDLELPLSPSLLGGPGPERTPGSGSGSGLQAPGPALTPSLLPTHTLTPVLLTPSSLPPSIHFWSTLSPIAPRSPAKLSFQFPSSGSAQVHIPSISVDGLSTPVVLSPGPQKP
# Method in brief: as §1
# GABPA = target: T3, GABPA (Homo sapiens, UniProt Q06546 1-454); conditions: protein: recombinant; tags: N-terminal GST; dsDNA, one strand shown
# T3 sequence: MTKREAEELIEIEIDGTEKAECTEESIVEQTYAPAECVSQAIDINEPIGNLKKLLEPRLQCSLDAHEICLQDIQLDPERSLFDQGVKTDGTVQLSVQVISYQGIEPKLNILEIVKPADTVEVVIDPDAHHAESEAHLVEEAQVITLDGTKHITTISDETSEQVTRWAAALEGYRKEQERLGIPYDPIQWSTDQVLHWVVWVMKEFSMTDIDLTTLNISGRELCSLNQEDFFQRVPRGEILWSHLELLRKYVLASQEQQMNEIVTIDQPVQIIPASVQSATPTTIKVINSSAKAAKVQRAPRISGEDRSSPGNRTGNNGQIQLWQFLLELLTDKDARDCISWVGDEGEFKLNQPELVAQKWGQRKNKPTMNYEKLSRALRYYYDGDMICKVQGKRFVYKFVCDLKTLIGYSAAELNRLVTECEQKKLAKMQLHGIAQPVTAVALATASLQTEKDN
# Method in brief: as §1
# ERG = target: T4, ERG (Homo sapiens, UniProt P11308 1-479); conditions: protein: recombinant; tags: N-terminal GST; dsDNA, one strand shown
# T4 sequence: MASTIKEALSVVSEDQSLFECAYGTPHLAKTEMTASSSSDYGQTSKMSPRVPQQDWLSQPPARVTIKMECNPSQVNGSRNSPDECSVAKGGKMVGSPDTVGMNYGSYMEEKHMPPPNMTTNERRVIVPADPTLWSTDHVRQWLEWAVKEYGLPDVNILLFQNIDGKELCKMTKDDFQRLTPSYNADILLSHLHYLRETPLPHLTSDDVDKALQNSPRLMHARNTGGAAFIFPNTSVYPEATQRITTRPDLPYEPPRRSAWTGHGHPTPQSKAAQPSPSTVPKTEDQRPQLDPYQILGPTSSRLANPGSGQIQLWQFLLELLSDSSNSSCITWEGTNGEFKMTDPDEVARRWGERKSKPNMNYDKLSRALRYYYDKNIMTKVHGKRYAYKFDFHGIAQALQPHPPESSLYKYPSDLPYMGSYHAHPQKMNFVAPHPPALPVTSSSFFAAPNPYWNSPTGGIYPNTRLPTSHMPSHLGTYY
# Method in brief: as §1
# ELF1 = ELF1 (Homo sapiens, UniProt P32519 1-619); conditions: protein: recombinant; tags: N-terminal GST; dsDNA, one strand shown
# ELF1, sequence (P32519 whole entry): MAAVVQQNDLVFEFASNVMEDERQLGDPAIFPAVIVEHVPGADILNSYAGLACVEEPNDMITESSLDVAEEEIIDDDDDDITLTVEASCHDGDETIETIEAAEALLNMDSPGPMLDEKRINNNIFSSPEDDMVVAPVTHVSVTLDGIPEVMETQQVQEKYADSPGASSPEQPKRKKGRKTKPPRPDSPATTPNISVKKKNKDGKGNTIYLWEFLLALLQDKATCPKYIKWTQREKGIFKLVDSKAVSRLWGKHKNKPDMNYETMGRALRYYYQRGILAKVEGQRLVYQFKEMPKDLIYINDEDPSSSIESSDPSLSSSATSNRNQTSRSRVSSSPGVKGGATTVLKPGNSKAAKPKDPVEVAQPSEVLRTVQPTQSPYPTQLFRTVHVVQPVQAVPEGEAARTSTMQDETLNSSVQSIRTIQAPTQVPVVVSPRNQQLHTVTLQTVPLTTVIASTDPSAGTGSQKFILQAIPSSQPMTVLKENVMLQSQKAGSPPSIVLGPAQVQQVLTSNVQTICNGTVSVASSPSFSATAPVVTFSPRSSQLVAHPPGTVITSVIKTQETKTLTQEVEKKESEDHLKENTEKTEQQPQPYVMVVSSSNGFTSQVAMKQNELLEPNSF
# Method in brief: as §1
# EHF = target: T5, EHF (Homo sapiens, UniProt Q9NZC4 1-300); conditions: protein: recombinant; tags: N-terminal GST; dsDNA, one strand shown
# T5 sequence: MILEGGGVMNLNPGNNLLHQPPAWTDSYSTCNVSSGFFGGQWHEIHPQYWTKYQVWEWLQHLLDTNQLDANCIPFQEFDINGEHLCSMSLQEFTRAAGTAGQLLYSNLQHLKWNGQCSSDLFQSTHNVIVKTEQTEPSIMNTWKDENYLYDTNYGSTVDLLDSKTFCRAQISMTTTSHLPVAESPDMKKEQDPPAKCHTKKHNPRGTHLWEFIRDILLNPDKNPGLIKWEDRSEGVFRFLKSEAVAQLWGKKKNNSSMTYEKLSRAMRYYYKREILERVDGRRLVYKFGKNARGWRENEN
# Method in brief: as §1
# SPI1 = SPI1 (Homo sapiens, UniProt P17947 1-270); conditions: protein: recombinant; tags: N-terminal GST; dsDNA, one strand shown
# Method in brief: as §1
# SPIB = SPIB (Homo sapiens, UniProt Q01892 1-262); conditions: protein: recombinant; tags: N-terminal GST; dsDNA, one strand shown
# SPIB, sequence (Q01892 whole entry): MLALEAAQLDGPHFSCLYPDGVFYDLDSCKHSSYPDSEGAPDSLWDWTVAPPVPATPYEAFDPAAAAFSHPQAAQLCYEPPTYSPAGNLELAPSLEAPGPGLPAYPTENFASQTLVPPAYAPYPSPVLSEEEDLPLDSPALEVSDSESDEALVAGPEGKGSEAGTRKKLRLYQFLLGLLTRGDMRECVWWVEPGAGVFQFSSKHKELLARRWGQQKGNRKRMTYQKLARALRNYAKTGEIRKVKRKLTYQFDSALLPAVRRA
# Method in brief: as §1
# ELK3 = target: T6, ELK3 (Homo sapiens, UniProt P41970 1-407); conditions: protein: recombinant; tags: N-terminal GST; dsDNA, one strand shown
# T6 sequence: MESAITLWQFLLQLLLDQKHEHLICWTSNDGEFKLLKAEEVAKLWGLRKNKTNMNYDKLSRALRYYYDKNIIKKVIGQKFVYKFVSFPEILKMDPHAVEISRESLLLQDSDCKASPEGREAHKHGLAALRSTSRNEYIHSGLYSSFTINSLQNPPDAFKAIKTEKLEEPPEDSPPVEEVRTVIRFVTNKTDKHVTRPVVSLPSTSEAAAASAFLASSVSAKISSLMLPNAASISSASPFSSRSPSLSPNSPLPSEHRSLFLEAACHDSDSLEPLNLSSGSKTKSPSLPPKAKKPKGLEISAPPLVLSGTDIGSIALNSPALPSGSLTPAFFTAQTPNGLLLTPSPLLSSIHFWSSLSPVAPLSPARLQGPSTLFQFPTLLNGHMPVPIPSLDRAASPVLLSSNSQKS
# Method in brief: as §1
# FEV = target: T7, FEV (Homo sapiens, UniProt Q99581 1-238); conditions: protein: recombinant; tags: N-terminal GST; dsDNA, one strand shown
# T7 sequence: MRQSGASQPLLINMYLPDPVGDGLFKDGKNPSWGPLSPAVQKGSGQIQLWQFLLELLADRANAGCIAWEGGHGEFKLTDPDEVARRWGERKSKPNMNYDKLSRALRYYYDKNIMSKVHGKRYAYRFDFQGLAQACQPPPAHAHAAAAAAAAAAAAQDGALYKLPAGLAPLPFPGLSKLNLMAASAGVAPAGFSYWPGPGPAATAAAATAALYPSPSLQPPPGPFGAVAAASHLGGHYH
# Method in brief: as §1
# ETV5 = ETV5 (Homo sapiens, UniProt P41161 1-510); conditions: protein: recombinant; tags: N-terminal GST; dsDNA, one strand shown
# ETV5, sequence (P41161 whole entry): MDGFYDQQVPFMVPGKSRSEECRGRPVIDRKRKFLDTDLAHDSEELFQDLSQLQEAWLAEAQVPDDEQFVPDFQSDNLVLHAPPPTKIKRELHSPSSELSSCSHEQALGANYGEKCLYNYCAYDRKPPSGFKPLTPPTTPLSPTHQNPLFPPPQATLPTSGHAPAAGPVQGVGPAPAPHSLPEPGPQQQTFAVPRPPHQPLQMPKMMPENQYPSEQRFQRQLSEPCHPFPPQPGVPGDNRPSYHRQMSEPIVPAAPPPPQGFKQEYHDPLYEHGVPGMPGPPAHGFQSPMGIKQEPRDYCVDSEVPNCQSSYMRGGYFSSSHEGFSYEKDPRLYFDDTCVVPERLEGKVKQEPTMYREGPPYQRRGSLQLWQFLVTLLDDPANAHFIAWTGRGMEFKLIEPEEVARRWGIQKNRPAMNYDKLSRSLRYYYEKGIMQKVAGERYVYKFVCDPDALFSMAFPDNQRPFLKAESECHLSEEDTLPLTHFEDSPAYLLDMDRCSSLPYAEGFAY
# Method in brief: as §1
# HSF1 = HSF1 (Homo sapiens, UniProt Q00613 1-529); conditions: protein: recombinant; tags: N-terminal GST; chain copies: 3; dsDNA, one strand shown
# HSF1, sequence (Q00613 whole entry): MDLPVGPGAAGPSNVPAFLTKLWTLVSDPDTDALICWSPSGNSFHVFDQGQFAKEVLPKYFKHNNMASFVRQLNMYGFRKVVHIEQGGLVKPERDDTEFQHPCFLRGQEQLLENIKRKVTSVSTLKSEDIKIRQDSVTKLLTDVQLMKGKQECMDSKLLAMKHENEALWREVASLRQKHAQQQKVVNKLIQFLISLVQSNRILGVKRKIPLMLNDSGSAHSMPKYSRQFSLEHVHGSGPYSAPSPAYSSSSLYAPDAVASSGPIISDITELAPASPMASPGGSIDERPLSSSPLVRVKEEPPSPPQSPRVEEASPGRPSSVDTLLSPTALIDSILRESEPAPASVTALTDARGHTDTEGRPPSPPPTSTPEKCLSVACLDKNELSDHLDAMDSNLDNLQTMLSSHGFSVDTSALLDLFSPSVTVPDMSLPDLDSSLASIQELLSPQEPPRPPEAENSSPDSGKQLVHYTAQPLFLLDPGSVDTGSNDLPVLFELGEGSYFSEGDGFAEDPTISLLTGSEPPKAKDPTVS
# Method in brief: as §1
# SPIC = target: T8, SPIC (Homo sapiens, UniProt Q8N5J4 1-248); conditions: protein: recombinant; tags: N-terminal GST; dsDNA, one strand shown
# T8 sequence: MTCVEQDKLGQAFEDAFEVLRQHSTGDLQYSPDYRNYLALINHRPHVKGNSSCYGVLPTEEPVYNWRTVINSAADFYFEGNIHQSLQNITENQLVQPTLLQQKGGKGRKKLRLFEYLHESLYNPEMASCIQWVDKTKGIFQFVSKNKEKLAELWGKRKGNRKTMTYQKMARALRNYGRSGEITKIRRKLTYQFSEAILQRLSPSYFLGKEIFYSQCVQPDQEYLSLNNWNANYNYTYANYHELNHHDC
# Method in brief: as §1
# ELF4 = ELF4 (Homo sapiens, UniProt Q99607 1-663); conditions: protein: recombinant; tags: N-terminal GST; dsDNA, one strand shown
# ELF4, sequence (Q99607 whole entry): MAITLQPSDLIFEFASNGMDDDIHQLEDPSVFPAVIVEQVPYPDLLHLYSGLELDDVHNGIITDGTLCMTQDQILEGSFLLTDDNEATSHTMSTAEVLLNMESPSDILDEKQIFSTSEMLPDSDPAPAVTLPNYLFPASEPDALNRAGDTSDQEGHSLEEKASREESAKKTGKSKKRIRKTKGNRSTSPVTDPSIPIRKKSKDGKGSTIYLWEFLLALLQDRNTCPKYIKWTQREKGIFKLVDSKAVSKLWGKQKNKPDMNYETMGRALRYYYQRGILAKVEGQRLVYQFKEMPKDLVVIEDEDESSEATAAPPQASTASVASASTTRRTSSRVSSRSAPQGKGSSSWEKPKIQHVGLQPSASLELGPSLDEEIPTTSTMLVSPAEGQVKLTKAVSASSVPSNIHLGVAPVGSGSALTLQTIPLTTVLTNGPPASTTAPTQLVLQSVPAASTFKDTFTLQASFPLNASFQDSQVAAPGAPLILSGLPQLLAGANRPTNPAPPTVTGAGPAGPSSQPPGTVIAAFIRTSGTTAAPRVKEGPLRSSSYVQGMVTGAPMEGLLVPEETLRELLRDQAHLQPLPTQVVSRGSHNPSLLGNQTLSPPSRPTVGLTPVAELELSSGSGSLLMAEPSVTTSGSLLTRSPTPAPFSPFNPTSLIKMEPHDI
# Method in brief: as §1
# ELK4 = target: T9, ELK4 (Homo sapiens, UniProt P28324-2 1-405); conditions: protein: recombinant; tags: N-terminal GST; dsDNA, one strand shown
# T9 sequence: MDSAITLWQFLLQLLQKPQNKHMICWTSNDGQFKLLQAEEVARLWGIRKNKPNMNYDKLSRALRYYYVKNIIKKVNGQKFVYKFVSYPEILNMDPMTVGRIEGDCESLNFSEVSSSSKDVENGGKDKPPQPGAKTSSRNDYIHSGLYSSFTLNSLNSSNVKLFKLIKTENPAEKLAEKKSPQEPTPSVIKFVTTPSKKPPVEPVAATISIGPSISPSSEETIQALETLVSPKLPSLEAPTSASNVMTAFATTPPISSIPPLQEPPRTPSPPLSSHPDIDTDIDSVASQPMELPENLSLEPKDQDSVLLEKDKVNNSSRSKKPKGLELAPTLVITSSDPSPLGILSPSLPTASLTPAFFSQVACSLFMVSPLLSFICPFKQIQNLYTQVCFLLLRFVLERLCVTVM
# Method in brief: as §1
# ETV2 = target: T10, ETV2 (Homo sapiens, UniProt O00321 1-342); conditions: protein: recombinant; tags: N-terminal GST; dsDNA, one strand shown
# T10 sequence: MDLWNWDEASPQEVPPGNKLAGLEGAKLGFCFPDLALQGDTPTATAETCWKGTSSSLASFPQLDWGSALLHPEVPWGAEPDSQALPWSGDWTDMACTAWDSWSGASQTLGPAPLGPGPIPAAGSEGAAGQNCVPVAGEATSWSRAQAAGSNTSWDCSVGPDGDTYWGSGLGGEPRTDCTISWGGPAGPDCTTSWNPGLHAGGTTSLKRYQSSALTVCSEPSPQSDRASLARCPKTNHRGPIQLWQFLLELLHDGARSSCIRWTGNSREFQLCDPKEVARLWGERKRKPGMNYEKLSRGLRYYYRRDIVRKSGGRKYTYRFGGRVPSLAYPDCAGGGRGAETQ
# Method in brief: as §1
# ELF3 = target: T11, ELF3 (Homo sapiens, UniProt P78545 1-371); conditions: protein: recombinant; tags: N-terminal GST; dsDNA, one strand shown
# T11 sequence: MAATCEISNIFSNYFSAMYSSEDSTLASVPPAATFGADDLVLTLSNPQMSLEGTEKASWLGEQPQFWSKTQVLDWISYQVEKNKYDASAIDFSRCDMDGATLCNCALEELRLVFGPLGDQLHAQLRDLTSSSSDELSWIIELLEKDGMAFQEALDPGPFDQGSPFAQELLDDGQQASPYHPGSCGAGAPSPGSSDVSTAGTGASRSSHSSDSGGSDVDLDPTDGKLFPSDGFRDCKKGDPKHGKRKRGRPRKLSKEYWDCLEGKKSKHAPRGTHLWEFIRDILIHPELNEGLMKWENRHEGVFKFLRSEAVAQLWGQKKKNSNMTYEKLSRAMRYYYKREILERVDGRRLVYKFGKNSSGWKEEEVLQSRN
# Method in brief: as §1
# CRX = CRX (Homo sapiens, UniProt O43186 1-299); conditions: protein: recombinant; tags: N-terminal GST; dsDNA, one strand shown
# CRX, sequence (O43186 whole entry): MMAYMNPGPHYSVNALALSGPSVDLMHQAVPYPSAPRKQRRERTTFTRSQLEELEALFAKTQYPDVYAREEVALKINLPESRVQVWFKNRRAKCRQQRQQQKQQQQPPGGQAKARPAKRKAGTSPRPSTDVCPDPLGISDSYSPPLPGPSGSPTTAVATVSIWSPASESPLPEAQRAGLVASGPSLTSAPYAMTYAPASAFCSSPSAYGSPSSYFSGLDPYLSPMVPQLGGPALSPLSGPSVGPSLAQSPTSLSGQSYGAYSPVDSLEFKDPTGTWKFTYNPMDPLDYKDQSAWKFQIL
# Method in brief: as §1
# ETV1 = ETV1 (Homo sapiens, UniProt P50549 1-477); conditions: protein: recombinant; tags: N-terminal GST; dsDNA, one strand shown
# ETV1, sequence (P50549 whole entry): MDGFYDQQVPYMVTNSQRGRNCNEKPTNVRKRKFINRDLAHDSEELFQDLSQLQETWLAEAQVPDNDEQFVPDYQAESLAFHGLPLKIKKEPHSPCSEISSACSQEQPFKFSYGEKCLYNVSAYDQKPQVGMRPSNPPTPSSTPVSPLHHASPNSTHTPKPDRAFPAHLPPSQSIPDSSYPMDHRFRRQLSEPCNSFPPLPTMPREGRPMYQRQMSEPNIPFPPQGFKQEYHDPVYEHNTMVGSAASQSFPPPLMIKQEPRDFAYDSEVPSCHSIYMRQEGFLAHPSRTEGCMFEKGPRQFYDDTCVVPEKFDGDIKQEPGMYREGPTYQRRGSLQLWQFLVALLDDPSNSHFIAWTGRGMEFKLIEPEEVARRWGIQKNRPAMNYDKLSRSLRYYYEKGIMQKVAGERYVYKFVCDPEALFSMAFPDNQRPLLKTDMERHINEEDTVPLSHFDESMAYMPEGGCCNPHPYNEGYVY
# Method in brief: as §1
sequence,measurement,setting,value
CTATAC,binding signal,FLI1,"1.28 fold enrichment (6-mer frequency, TF over GST control)"
same,binding signal,ELK1,"1.22 fold enrichment (6-mer frequency, TF over GST control)"
same,binding signal,GABPA,"1.35 fold enrichment (6-mer frequency, TF over GST control)"
same,binding signal,ERG,"1.24 fold enrichment (6-mer frequency, TF over GST control)"
same,binding signal,ELF1,"1.31 fold enrichment (6-mer frequency, TF over GST control)"
same,binding signal,EHF,"1.21 fold enrichment (6-mer frequency, TF over GST control)"
same,binding signal,SPI1,"1.21 fold enrichment (6-mer frequency, TF over GST control)"
same,binding signal,SPIB,"1.16 fold enrichment (6-mer frequency, TF over GST control)"
same,binding signal,ELK3,"1.21 fold enrichment (6-mer frequency, TF over GST control)"
same,binding signal,FEV,"1.3 fold enrichment (6-mer frequency, TF over GST control)"
same,binding signal,ETV5,"1.22 fold enrichment (6-mer frequency, TF over GST control)"
same,binding signal,HSF1,"1.14 fold enrichment (6-mer frequency, TF over GST control)"
same,binding signal,SPIC,"1.21 fold enrichment (6-mer frequency, TF over GST control)"
same,binding signal,ELF4,"1.29 fold enrichment (6-mer frequency, TF over GST control)"
same,binding signal,ELK4,"1.07 fold enrichment (6-mer frequency, TF over GST control)"
same,binding signal,ETV2,"1.4 fold enrichment (6-mer frequency, TF over GST control)"
same,binding signal,ELF3,"1.24 fold enrichment (6-mer frequency, TF over GST control)"
same,binding signal,CRX,"1.19 fold enrichment (6-mer frequency, TF over GST control)"
same,binding signal,ETV1,"1.29 fold enrichment (6-mer frequency, TF over GST control)"
